In PubChem BioAssay AID434994 (NMMLSC, 2010) one finds superoxide response (% of plate) data, which are given here for two compounds.

This is one part of the list. Activity calls are given as the source filed them.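 How the source made its calls: active means superoxide signal below 65% of the plate average of sample wells; inactive means the rest.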

This assay in a line: superoxide lowering in aged yeast cells, confirmation, cherry picked compounds (AID 434994).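 Further: cells aged with compound for 7 days at 30 degrees C before staining; 100% equals mean DHE fluorescence of all compound wells on the plate.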 The settings on record: S. cerevisiae aging, superoxide DHE fluorescence; at 10 µM; active compounds read low.

As to `C[C@]12CCC3C(CC[C@H]4C[C@@H](O)CC[C@]34C)C1C[C@@H](O)[C@H]2O` (some centres not stated), the superoxide response (% of plate) is 90.6% (inactive).

For the compound `CN1CCN(C(=S)SCC(=O)Nc2ccc(Cl)cc2C(=O)c2ccccc2)CC1`, the superoxide response (% of plate) was 111% (inactive).
